Screening results deposited in PubChem BioAssay by National Center for Advancing Translational Sciences (NCATS).
VP16 counter = Gal4-VP16 reporter inhibition counter-screen. 3.5% of 310,000 active. AID 2546. Drosophila S2 Gal4-VP16 UAS-luciferase, luminescence, 20 h. Potency, µM (titrated, usually from 53.6 µM), usual class: inhibitors;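 note: Gal4-VP16 expression switched on by copper sulfate through the metallothionein promoter; nearly all actives have a fitted effect of over 50% in size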
CBFb RUNX1 block = CBF-beta/RUNX1 interaction disruption; Q01196+Q13951; Potency, µM (doses to about 59.8 µM), usual class: inhibitors; 230,000 tested, under 10 active; AlphaScreen CBFb-His/RUNX1-biotin binding, biochemical
Target sequence (Q01196 whole entry, looked up): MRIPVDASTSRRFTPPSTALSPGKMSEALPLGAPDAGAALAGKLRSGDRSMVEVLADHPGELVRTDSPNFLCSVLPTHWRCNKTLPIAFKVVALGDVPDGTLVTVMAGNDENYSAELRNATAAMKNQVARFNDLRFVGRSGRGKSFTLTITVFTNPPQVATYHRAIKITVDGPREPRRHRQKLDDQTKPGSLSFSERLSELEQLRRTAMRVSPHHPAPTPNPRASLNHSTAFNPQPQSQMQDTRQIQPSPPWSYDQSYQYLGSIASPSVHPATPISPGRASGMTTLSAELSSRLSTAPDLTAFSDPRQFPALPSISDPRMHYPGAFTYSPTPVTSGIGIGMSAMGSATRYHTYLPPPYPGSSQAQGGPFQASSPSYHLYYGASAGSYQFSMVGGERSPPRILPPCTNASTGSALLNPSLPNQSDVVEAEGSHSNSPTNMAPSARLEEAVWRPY
Target sequence (Q13951 whole entry, looked up): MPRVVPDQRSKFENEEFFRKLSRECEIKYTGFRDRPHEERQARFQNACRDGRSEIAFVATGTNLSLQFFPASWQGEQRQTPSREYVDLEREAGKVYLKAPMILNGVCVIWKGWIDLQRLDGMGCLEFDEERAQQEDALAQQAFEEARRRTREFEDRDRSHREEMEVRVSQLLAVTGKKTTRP
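CBF-beta (His) and RUNX1 (biotin), 30 nM each; 20 min preassociation; + compound, 15 min; + beads 50 ng each (Ni, streptavidin), 90 min; RT; AlphaScreen read.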
MBNL1-CUG inh = MBNL1-poly(CUG) RNA binding inhibition; Potency, µM (series often up to 57.5 µM), most hits filed as inhibitors; TR-FRET MBNL1-His/biotin-(CUG)12 binding, 665/545 ratio; 0.036% of 280,000 active; AID 2675; active = well fitted inhibition curve with a large enough effect in the signal ratio, with a control signal flat, not every such curve was filed as active; inconclusive = small, poorly fitted or top-dose-only effect, or effect the other way, or a change in a side signal; inactive = no such curve, though single readings can be large or run the other way; the % refers to the signal ratio
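Compounds (final 92 nM to 58 uM) are added to His-tagged MBNL1 and biotin-(CUG)12, then terbium anti-His antibody and streptavidin-XL665 (5 nM final). After 60 min at room temperature, the 665/545 nm ratio is read.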
RORg inh = blocks mouse ROR gamma transcriptional activity | P51450 | Drosophila S2 Gal4-RORgamma UAS-luciferase reporter, 20 h | Potency, µM (highest dose often 53.6 µM), actives largely listed as inhibitors | 5.4% of 310,000 active | AID 2551; note: nearly all actives have a fitted effect of over 60% in size
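Stable Schneider cell line, Gal4 DNA-binding domain fused to ROR gamma, UAS-luciferase. Cmpd 1 hr RT → CuSO4 700 uM final → 20 hr RT → luciferase reagent 10 min → luminescence.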
Six1-Eya2 blk = blocks human Six1 binding to Eya2; AID 651725; AlphaScreen GST-Six1/His-Eya2 binding, biochemical; hits give low values; activity change, % (no concentration beside the values); Q15475+O00167; 0.56% of 360,000 active; in the data active = activity change below about -65%; inconclusive = mostly about -30% to -63%
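Six1/Eya2 binding was read as AlphaScreen signal after compounds were pinned into GST-Six1 plus His-tagged Eya2 (5X stock 250/500 nM) in pH 8.0 Tris/NaCl/TCEP buffer, beads added, then incubated 1 h, 37 C, dark.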
CtBP-E1A blk = inhibitors of CtBP/E1A interaction; AlphaScreen GST-E1A/His-CtBP binding, 1536-well; hits give low values; activity change, % (concentration not given with the values); 0.49% of 340,000 active; AID 651724; in the data active = activity change below about -65%; inconclusive = mostly about -30% to -63%
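In 5 uL wells, 23 nL compound meets equimolar GST-E1A and His-CtBP (5X stock 125 nM each) for 2 h, 37 °C. Beads (5X, 50 ug/mL) then 1 h, 37 °C, dark.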
Each line names hits and unclear results; the compound was inactive in the other large screens. Only some compounds are listed: those with a hit (about 5.5% of all), similar ones and a draw of the others. Unless noted, calls come from the whole dose curve; as a rule, active = well fitted curve in the direction sought with a large enough effect; inconclusive = small, poorly fitted or top-dose-only effect, or another doubt; inactive = no such curve, though single readings can be large; an effect the other way counts as inactive or inconclusive.

CC(C)c1nc(SCC(=O)Nc2ccc(C(=O)O)cc2)c2c3c(sc2n1)CCCC3	Six1-Eya2 blk -83 (no result: CBFb RUNX1 block)
CC(C)Oc1cccc(-c2cc(C(=O)N3CCN(c4ncccn4)CC3)c3ccccc3n2)c1	VP16 counter 11.2µM (no result: Six1-Eya2 blk, CtBP-E1A blk)
CCN(CC)S(=O)(=O)c1ccc(-c2cn3ccccc3n2)cc1	none (no result: VP16 counter, CBFb RUNX1 block, MBNL1-CUG inh, RORg inh)
Oc1ccc(N2CCN(Cc3c(-c4ccccc4)nc4ccccn34)CC2)cc1	RORg inh inconclusive (no result: CBFb RUNX1 block)
COc1ccc(CCNC(=O)c2oc3ccccc3c2C)cc1	none (no result: VP16 counter, CBFb RUNX1 block, MBNL1-CUG inh, RORg inh, CtBP-E1A blk)
Cc1cc(C)n(Cc2ccc(C(=O)N/N=C/c3ccc(-c4ccc([N+](=O)[O-])cc4)o3)o2)n1	VP16 counter 6.3µM, MBNL1-CUG inh inconclusive, RORg inh 8.9µM (no result: CBFb RUNX1 block)
CCN=c1scc(-c2ccccc2)n1/N=C/c1ccccn1	VP16 counter 7.94µM, CBFb RUNX1 block inconclusive, RORg inh 4.47µM, Six1-Eya2 blk inconclusive, CtBP-E1A blk inconclusive (no result: MBNL1-CUG inh)
COc1ccc(NC(=S)Nc2ccc(F)cc2)cc1	VP16 counter inconclusive, RORg inh inconclusive (no result: CBFb RUNX1 block, CtBP-E1A blk)
Cc1cc(C(=O)CSc2nnc3ccccn23)c(C)n1-c1ccccc1	VP16 counter 2.8µM, RORg inh 5µM (no result: MBNL1-CUG inh)
C=C1C(=O)O[C@@H]2[C@H]3O[C@]3(C)CC/C=C(\C)CC[C@@H]12	none (no result: VP16 counter, MBNL1-CUG inh, RORg inh)
CC(Sc1nnc(-c2ccccc2)c(-c2ccccc2)n1)C(=O)N1CCc2ccccc21 (configuration not stated)	VP16 counter 11µM, RORg inh 2.2µM, CtBP-E1A blk inconclusive
Cc1cccc(C(=O)NNC(=O)c2ccccc2O)c1	VP16 counter inconclusive, RORg inh 13µM (no result: CBFb RUNX1 block, CtBP-E1A blk)
CCc1ccc2[nH]c3nc(SCC(=O)NNC(=O)c4ccc(C(C)(C)C)cc4)nnc3c2c1	RORg inh 12.6µM
Cn1c(CNC(=O)CNC(=O)c2cccc(F)c2)cc(=O)n(C)c1=O	none (no result: CBFb RUNX1 block)
COc1ccccc1Nc1nc(N)nc(CN2CCN(Cc3ccccc3)CC2)n1	none
O=C(NNC(=O)c1n[nH]c2ccccc12)c1ccccc1	none (no result: VP16 counter, CBFb RUNX1 block, MBNL1-CUG inh, RORg inh)
COc1ccc(NC(=S)N(CCCN2CCOCC2)C(C)c2cc3ccccc3o2)cc1 (configuration not stated)	RORg inh 10µM
COc1ccc(-c2cc(C(=O)c3c(N)n(C)c(=O)n(C)c3=O)c3ccccc3n2)cc1	VP16 counter 11µM, RORg inh 14µM (no result: CtBP-E1A blk)
COc1ccc(CNC(=O)c2noc(C)c2[N+](=O)[O-])cc1	MBNL1-CUG inh inconclusive
CCN(CC)S(=O)(=O)c1ccc(/C=C/C(=O)NC2CCCCC2)cc1	MBNL1-CUG inh inconclusive, RORg inh inconclusive (no result: CBFb RUNX1 block)
COc1cc(NC(=O)CN2C(=O)COc3ccc(S(=O)(=O)N4CCCC4)cc32)cc(OC)c1	Six1-Eya2 blk inconclusive, CtBP-E1A blk -77 (no result: CBFb RUNX1 block)
COc1ccccc1NC(=O)C(=O)Nc1ccccn1	none
c1ccc(-n2nnnc2Oc2cccc3cccnc23)cc1	VP16 counter 4.47µM, RORg inh 7.08µM, CtBP-E1A blk inconclusive
Cc1cc(NCc2ccccn2)nc2ccccc12	RORg inh inconclusive
S=C(NCCc1ccccn1)NC1CC2CCC1C2 (configuration not stated)	VP16 counter inconclusive, RORg inh 6.3µM
COc1ccc(CC(=O)Oc2ccc(F)cc2)cc1	none (no result: CBFb RUNX1 block)
CC(=O)Nc1ccc(NC(=S)NC(=O)c2ccc([N+](=O)[O-])cc2)cc1	MBNL1-CUG inh inconclusive
COC(=O)c1sccc1NC(=O)c1cc(-c2cc(C)ccc2C)nc2ccccc12	none
CCCN1C(=O)/C(=C/c2ccc(C)o2)SC1=Nc1ccc(OC)cc1	CBFb RUNX1 block inconclusive
CCOC(=O)N(C)c1c(CC)nc2c(OCc3ccc(F)cc3)cccn12	none (no result: VP16 counter, CBFb RUNX1 block, MBNL1-CUG inh, RORg inh)
O=C(Nc1nc2ccccc2[nH]1)c1cc(F)cc(F)c1	VP16 counter inconclusive (no result: CBFb RUNX1 block)
O=C1CCCC(O)=C1C1C2=C(CCCC2=O)OC2=C1C(=O)CCC2	none
COc1ccc(OC)c(Nc2c3ccccc3nc3ccccc23)c1	VP16 counter inconclusive, MBNL1-CUG inh inconclusive, RORg inh inconclusive, CtBP-E1A blk inconclusive (no result: CBFb RUNX1 block)
CCCCCn1nc(C)c(/C=N/NC(=O)c2ccoc2C)c1C	VP16 counter 8.9µM, MBNL1-CUG inh inconclusive, RORg inh inconclusive
CCC1Oc2ccccc2C(=O)N(CC(=O)c2ccc3c(c2)OCCO3)C1=O (configuration not stated)	none (no result: CBFb RUNX1 block)
CN(c1ccccc1)S(=O)(=O)c1cccc(NC(=O)CSc2n[nH]c(N)n2)c1	VP16 counter 7.08µM, RORg inh inconclusive
Cc1ccc(C(C)C)c(OCCNC(=S)Nc2cccc3ccccc23)c1	VP16 counter 3.16µM, RORg inh 1.26µM
